# How the values were obtained:
# Assay in all cases: PBM binding z-score (relative to random genomic background probes); higher = stronger binding; sequences stand for … in GC…GCGATTGACAGCGTAGAATGAAGG
# [1] = tested on: PPARg:RXRa DBDmut IVT, anti-RXR (DBD mutation: RXRa K156A/R161A, NR concentration 270 nM, RXRa partner concentration 90 nM)
# How it was run: (§1)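 The probes on custom Agilent 4×180K protein-binding microarrays were double-stranded, with 34-nt variable regions bearing direct-repeat seeds, single-nucleotide variants, half-site ablations and random human genomic background sequences. Incubation lasted 1 h with ligand-free nuclear receptor dimers in PBS pH 7.4, 2% milk, 0.02% Triton X-100, 1 mM DTT, 0.2 mg/mL BSA and 0.4 mg/ml salmon testes DNA. Antibodies against each partner (one per run) detected bound dimers, and fluorescence scans were regression-normalized. Binding z-scores take the random background probes as reference.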
# [2] = tested on: PPARg:RXRa IVT, anti-PPARg (NR concentration 270 nM, RXRa partner concentration 90 nM)
# How it was run: as §1
# [3] = tested on: PPARg DBDmut:RXRa IVT, anti-PPARg (DBD mutation: PPARg1 K132A/R137A, NR concentration 270 nM, RXRa partner concentration 90 nM)
# How it was run: as §1
# [4] = tested on: PPARg DBDmut IVT, anti-PPARg (DBD mutation: PPARg1 K132A/R137A, NR concentration 270 nM)
# How it was run: as §1
# [5] = tested on: PPARg homodimer (NR concentration 180 nM)
# How it was run: as §1
# [6] = tested on: PXR:RXRa (NR concentration 270 nM, RXRa partner concentration 90 nM)
# How it was run: as §1
# [7] = tested on: PXR homodimer (NR concentration 270 nM)
# How it was run: as §1
# [8] = tested on: RARa:RXR (NR concentration 270 nM, RXRa partner concentration 90 nM)
# How it was run: as §1
# [9] = tested on: RARa homodimer (NR concentration 270 nM)
# How it was run: as §1
# [10] = tested on: RARb:RXRa (NR concentration 270 nM, RXRa partner concentration 90 nM)
# How it was run: as §1
Sequence,PBM binding z-score [1],PBM binding z-score [2],PBM binding z-score [3],PBM binding z-score [4],PBM binding z-score [5],PBM binding z-score [6],PBM binding z-score [7],PBM binding z-score [8],PBM binding z-score [9],PBM binding z-score [10]
AATACAGGGTCATCGTAGGCGAGAGTACGCACAG,2.84,4.14,3.29,1.01,2.21,4.29,1.03,5.1,1.25,4.37
CCTTACGGGTCAAGGATATAGCACGGGTGGTACG,1.81,3.02,0.42,-0.469,1.43,2.54,0.0549,3.44,0.583,3.88
ATATGTCGGTTATCGGGTCATTCAGTTTGCGCAT,3.75,4.28,1.98,2.05,2.12,3.32,7.06,3.02,0.924,2.11
ATATGTGGGTTACATCCGGGTCATTCAGGCTATG,6.84,6.81,2.1,2.31,2.37,3.72,2.92,3.51,1.06,2.01
CCGATTGGGGCATAAGGTTACCATAAGCCAGCCC,1.21,1.53,-1.1,-1.31,0.682,0.17,-0.12,1.42,-0.579,1.66
TCAGACAGGTGAAGGTAACTCAAGTACGCAGTCG,2.91,0.867,0.154,-0.232,0.845,0.794,0.336,0.988,0.423,1.14
ATCGAAAGGTCGAAGGTGAGTATCCCCACCCGAA,0.0448,2.14,0.338,0.675,1.12,2.87,-0.31,3.89,0.365,3.68
ATCGAAAGGTCGAGGTGAGTATGGAGAAAGGGAA,0.289,2.45,0.568,0.731,1.64,2.3,0.205,2.72,0.528,3.95
TCTTGTAGATCAATAGAGGTTCAGAAAGTGCGCT,1.62,0.382,0.0591,1.1,-0.371,1.06,0.746,0.485,0.189,0.0734
TAGCCTAGGTCAGATCGGGCCAGTGTACGCTATA,0.622,1.31,-1.37,-0.791,-0.0708,1.18,-1.04,1.19,-1.04,3.04
AGTCAAAGTTCACTATGTAACGTAAGATTCAGCT,0.152,2.39,1.02,0.578,1.55,3.59,1.72,2.7,0.755,4.57
GCGACTGGGGCAAAGCATGTTACCATAAGGTTGG,4.73,3.23,-0.245,-0.674,0.0632,-0.48,-0.713,-0.255,-1.06,0.551
TAGCCTAGGTCATGCGGGCCATTATAGTGTCGGC,2.07,2.84,0.0501,-0.158,0.864,1.97,0.0749,2.7,-0.379,3.69
GCTATTAGTTGAAGGGGCAACCGAATGATTCTCG,0.421,-0.0967,-0.209,0.191,1.03,-0.209,-0.028,0.0521,0.778,0.759
TCTCGGAGGACACGAAAGGTCAGAGCACGACATC,1.29,1.57,0.69,-0.292,4.15,4.24,0.7,4.89,2.34,4.09
ACTAGCAGGCCAAGGGTCACTCAAGATTAGTCCG,0.983,4.06,-0.0619,-0.0525,2.65,3.21,-0.112,3.84,0.215,3.41
TAGCCTAGGTCATGCGGGCCAGTAAAGTGTCGGC,1.41,2.75,0.246,-0.0156,0.811,1.51,-0.33,2.44,-0.385,3.78
CCTAGCAGGCCAGGGTCACTCATGCATTTCGCTT,-0.158,1.27,-1.04,-1.56,0.688,2.19,-0.121,2.67,-0.129,2.38
GGTTGTAGATCAAGGTTAAGAAAGACTAAGCTAA,0.74,1.03,0.337,0.177,1.28,0.988,0.866,1.16,1.7,1.17
ACTAGTAGTTGAGACGAGGGCAACCGATAGGTTG,-0.0209,0.386,-0.147,-0.849,-0.115,1.63,0.115,0.6,0.181,0.978
CCGACTGGGGCATAAGGTTACTATAAGCCAGCCC,2.65,3.13,-0.815,-1.53,0.494,0.29,-0.23,0.911,-0.358,1.45
CAAACTAGGTCACTGGAAGGTCAAAGTCCGCATG,8.42,8.89,7.66,2.9,9.82,5.36,2.12,7.1,3.34,4.9
TAGCCTAGGTCATTGGGGCAGTATAGTACGCATC,3,4.45,0.832,0.251,1.66,1.89,0.425,2.52,0.554,3.83

# Reference: the supplement of paper PMC6555819
